Results reported in PubChem BioAssay (NCI).
The panel holds about 79,000 compounds, 15% with a hit somewhere; the sample as a whole holds those more often. The source made the active and inactive calls. Rule as the data show it: active = growth inhibition above about 70%; inactive = the rest.

Columns and labels:
[1] = NCI Yeast Anticancer Drug Screen. Data for the rad50 strain (AID 155);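 also: 0% = growth of vehicle-only cultures of the same strain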; conditions: S. cerevisiae rad50 strain growth inhibition, stronger effect = higher value
Outline: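 Yeast carrying a defined DNA repair defect were exposed to test compounds, and growth was compared with vehicle-treated controls to give percent inhibition.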

[2] = NCI Yeast Anticancer Drug Screen. Data for the mec2-1 strain (AID 157); conditions: S. cerevisiae mec2-1 strain, stronger effect = higher value
Outline: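 Cells of the genetically defined mec2-1 yeast strain are incubated with test compound. Inhibition of growth is calculated against vehicle-treated controls.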

[3] = NCI Yeast Anticancer Drug Screen. Data for the sgs1 mgt1 strain (AID 161);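 also: 0% = growth of cultures given vehicle only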; conditions: S. cerevisiae sgs1 mgt1 strain, stronger effect = higher value
Outline: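 Mutant yeast exposed to compound; growth scored against vehicle-only wells.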

[4] = NCI Yeast Anticancer Drug Screen. Data for the cln2 rad14 strain (AID 165);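 also: 0% = growth equal to vehicle treated cultures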; conditions: S. cerevisiae cln2 rad14 strain, stronger effect = higher value
Outline: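 The screen exposed genetically defined yeast (cln2 rad14) to test compounds and scored growth inhibition relative to vehicle-treated controls.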

[5] = NCI Yeast Anticancer Drug Screen. Data for the bub3 strain (AID 167); conditions: S. cerevisiae bub3 mutant strain, stronger effect = higher value
Outline: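 Compounds were applied to a genetically altered yeast strain carrying a cell-cycle control defect. Growth inhibition was scored against vehicle-treated controls.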

[6] = NCI Yeast Anticancer Drug Screen. Data for the mlh1 rad18 strain (AID 175); conditions: S. cerevisiae mlh1 rad18 strain growth inhibition, stronger effect = higher value
Outline: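 Compound-treated yeast growth, normalised to vehicle controls. Strain bears defined DNA repair mutations.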

[7] = at 5.0 µM (retest, dose inferred, filed as 0.5)
[8] = at 50.0 µM (retest, dose inferred, filed as 5.0)

Measured: growth inhibition

CCCCCN1C(=O)CC(C(=O)OCC)=C1C
inactive: [1]; [7] 3% | [1]; [8] -14% | [1]; at 50.0 µM -12% | [2]; [7] -3% | [2]; [8] -8% | [2]; at 50.0 µM -17.2% | [3]; [7] -4% | [3]; [8] -14% | [3]; at 50.0 µM -23.9% | [4]; [7] -9% | [4]; [8] 1% | [5]; [7] -3% | [5]; [8] 3% | [5]; at 50.0 µM 30.3% | [6]; [7] 1% | [6]; [8] -10% | [6]; at 50.0 µM 9.1%
active: [4]; at 50.0 µM 76.5%

O=C(N=Nc1cccc(Cl)c1)NNc1cccc(Cl)c1
inactive: [1]; [7] 12% | [2]; [7] -11% | [3]; [7] -9% | [4]; [7] 26% | [5]; [7] -24% | [6]; [7] -6%
active: [1]; [8] 98% | [1]; at 50.0 µM 85.8% | [2]; [8] 99% | [2]; at 50.0 µM 90.6% | [3]; [8] 91% | [3]; at 50.0 µM 83.2% | [4]; [8] 99% | [4]; at 50.0 µM 83.5% | [5]; [8] 99% | [5]; at 50.0 µM 86.3% | [6]; [8] 98% | [6]; at 50.0 µM 85.4%

CCOC(=O)/C(=C\c1ccc(Br)cc1)C(C)=O
inactive: [1]; [7] 28% | [2]; [7] 29% | [3]; [7] 48% | [4]; [7] 34%
active: [1]; [8] 98% | [1]; at 50.0 µM 92.5% | [2]; [8] 99% | [2]; at 50.0 µM 94.2% | [3]; [8] 98% | [3]; at 50.0 µM 93.5% | [4]; [8] 98% | [4]; at 50.0 µM 92.5% | [5]; [7] 71% | [5]; [8] 99% | [5]; at 50.0 µM 92.3% | [6]; [7] 70% | [6]; [8] 99% | [6]; at 50.0 µM 91.7%

CN(CCO)CCn1cnc2c1c(=O)n(C)c(=O)n2C
inactive: [1]; [7] -7% | [1]; [8] 5% | [1]; at 50.0 µM -36.7% | [2]; [7] -8% | [2]; [8] 9% | [2]; at 50.0 µM -13.9% | [3]; [7] 7% | [3]; [8] -2% | [3]; at 50.0 µM 1.65% | [4]; [7] -15% | [4]; [8] -12% | [4]; at 50.0 µM -21.8% | [5]; [7] -4% | [5]; [8] 9% | [5]; at 50.0 µM -7.15% | [6]; [7] -11% | [6]; [8] -1% | [6]; at 50.0 µM -5.9%

O=S(=O)(Nc1ccccc1)c1ccccc1C#Cc1ccccc1
inactive: [1]; [7] -3% | [2]; [7] -2% | [3]; [7] 10% | [4]; [7] -70% | [5]; [7] 2% | [5]; [8] 64% | [6]; [7] 3%
active: [1]; [8] 91% | [1]; at 50.0 µM 89.8% | [2]; [8] 92% | [2]; at 50.0 µM 79.2% | [3]; [8] 93% | [3]; at 50.0 µM 86.9% | [4]; [8] 92% | [4]; at 50.0 µM 74.3% | [5]; at 50.0 µM 89.8% | [6]; [8] 95% | [6]; at 50.0 µM 91.5%

Clc1ccc(C2=CC(c3ccccc3)N3C(=N[C@H]4CCCC[C@@H]43)N2)cc1 (some centres not stated)
active: [3]; at 50.0 µM 79.2% | [5]; at 50.0 µM 84.8% | [6]; at 50.0 µM 91.8%
inactive: [1]; [7] 8% | [1]; [8] 6% | [1]; at 50.0 µM 55.4% | [2]; [7] 4% | [2]; [8] 4% | [2]; at 50.0 µM 54.2% | [3]; [7] 6% | [3]; [8] 17% | [4]; [7] 11% | [4]; [8] 33% | [4]; at 50.0 µM 32.2% | [5]; [7] 14% | [5]; [8] 19% | [6]; [7] 6% | [6]; [8] 11%

COc1ccccc1C1c2cc3c(cc2OC2(OC)COC(=O)C12)OCO3 (configuration not stated)
inactive: [1]; [7] 24% | [1]; [8] 58% | [1]; at 50.0 µM 9.85% | [2]; [7] 22% | [2]; [8] 42% | [2]; at 50.0 µM 0% | [3]; [7] 11% | [3]; [8] 42% | [3]; at 50.0 µM 1.95% | [4]; [7] 20% | [4]; [8] 35% | [4]; at 50.0 µM 17% | [5]; [7] 32% | [5]; [8] 54% | [5]; at 50.0 µM 17.2% | [6]; [7] 23% | [6]; [8] 69% | [6]; at 50.0 µM 22%

CC(C)(C)C(OC(=O)Nc1ccccc1)C(C)(C)C
inactive: [1]; [7] -1% | [1]; [8] 29% | [1]; at 50.0 µM -0.7% | [2]; [7] -18% | [2]; [8] -5% | [2]; at 50.0 µM -2.2% | [3]; [7] 4% | [3]; [8] 8% | [3]; at 50.0 µM -9.55% | [4]; [7] 9% | [4]; [8] 16% | [4]; at 50.0 µM -61.5% | [5]; [7] -1% | [5]; [8] 37% | [5]; at 50.0 µM 5.1% | [6]; [7] 9% | [6]; [8] 36% | [6]; at 50.0 µM 6.25%

COc1ncc(Br)cc1C(=O)NCCc1ccc(S(=O)(=O)NC(=O)NC2CCCCC2)cc1
inactive: [1]; [7] 4% | [2]; [7] 5% | [3]; [7] -1% | [4]; [7] 5% | [5]; [7] 18% | [6]; [7] 11%
active: [1]; [8] 96% | [1]; at 50.0 µM 92.8% | [2]; [8] 94% | [2]; at 50.0 µM 95.5% | [3]; [8] 94% | [3]; at 50.0 µM 95.3% | [4]; [8] 96% | [4]; at 50.0 µM 96.2% | [5]; [8] 97% | [5]; at 50.0 µM 94.2% | [6]; [8] 94% | [6]; at 50.0 µM 94.9%
